# Measured values: the supplement of paper PMC10849652
# The full data set covers some 7,900 targets. This sample favours those with a hit. About 0.6% of all pairs of compound and target were hits. A number with no mark means an inactive call.
# Assays:
# Assay in all cases: log2 fold change, soluble protein after heating vs DMSO (PISA); higher = thermal stabilisation; K562 cells, 10 uM, 30 min; active = over 0.2 and 3.5 SD of the protein, either way, in both replicates (recomputed)
# [1] = compound: CS(=O)(=O)c1ccc(-c2cnc(N)c(C(=O)Nc3ccccc3)n2)cc1
# How it was run: (§1)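 K562 cells at 2×10^6 cells/mL were exposed to 10 μM compound for 30 min, then aliquots were heated for 3 min across 48°C-58°C, pooled, and extracted in PBS containing 0.5% NP-40 at 4°C. The supernatant after 21,000xg for 90 min was taken as soluble protein and measured by TMTpro 16plex LC-MS/MS with channel sums equalised. Thermal stability is reported relative to control samples, with values from duplicates. Fold changes are given on a log2 scale.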
# crizotinib = compound: C[C@@H](Oc1cc(-c2cnn(C3CCNCC3)c2)cnc1N)c1c(Cl)ccc(F)c1Cl [crizotinib]
# How it was run: as §1
# [2] = compound: C[C@@H]1COCCN1C2=NC(=NC(=C2)C3(CC3)S(=O)(=O)C)C4=C5C=CNC5=CC=C4
# How it was run: as §1
# [3] = compound: C[C@H](C1=CC=C(C=C1)C(=O)NC2=C3C=CNC3=NC=C2)N
# How it was run: as §1
# duvelisib = compound: C[C@H](Nc1ncnc2nc[nH]c12)c1cc2cccc(Cl)c2c(=O)n1-c1ccccc1 [duvelisib]
# How it was run: as §1
# gandotinib = compound: Cc1cc(Nc2cc(CN3CCOCC3)c3nc(C)c(Cc4ccc(Cl)cc4F)n3n2)n[nH]1 [gandotinib]
# How it was run: as §1
# tozasertib = compound: Cc1cc(Nc2cc(N3CCN(C)CC3)nc(Sc3ccc(NC(=O)C4CC4)cc3)n2)n[nH]1 [tozasertib]
# How it was run: as §1
# [4] = compound: Cc1cc(SCc2sc(-c3ccc(C(F)(F)F)cc3)nc2C)ccc1OCC(=O)O
# How it was run: as §1
# doramapimod = compound: Cc1ccc(-n2nc(C(C)(C)C)cc2NC(=O)Nc2ccc(OCCN3CCOCC3)c3ccccc23)cc1 [doramapimod]
# How it was run: as §1
# ispinesib = compound: Cc1ccc(C(=O)N(CCCN)[C@@H](c2nc3cc(Cl)ccc3c(=O)n2Cc2ccccc2)C(C)C)cc1 [ispinesib]
# How it was run: as §1
# UniProt Q14739, sequence (Q14739 whole entry, looked up): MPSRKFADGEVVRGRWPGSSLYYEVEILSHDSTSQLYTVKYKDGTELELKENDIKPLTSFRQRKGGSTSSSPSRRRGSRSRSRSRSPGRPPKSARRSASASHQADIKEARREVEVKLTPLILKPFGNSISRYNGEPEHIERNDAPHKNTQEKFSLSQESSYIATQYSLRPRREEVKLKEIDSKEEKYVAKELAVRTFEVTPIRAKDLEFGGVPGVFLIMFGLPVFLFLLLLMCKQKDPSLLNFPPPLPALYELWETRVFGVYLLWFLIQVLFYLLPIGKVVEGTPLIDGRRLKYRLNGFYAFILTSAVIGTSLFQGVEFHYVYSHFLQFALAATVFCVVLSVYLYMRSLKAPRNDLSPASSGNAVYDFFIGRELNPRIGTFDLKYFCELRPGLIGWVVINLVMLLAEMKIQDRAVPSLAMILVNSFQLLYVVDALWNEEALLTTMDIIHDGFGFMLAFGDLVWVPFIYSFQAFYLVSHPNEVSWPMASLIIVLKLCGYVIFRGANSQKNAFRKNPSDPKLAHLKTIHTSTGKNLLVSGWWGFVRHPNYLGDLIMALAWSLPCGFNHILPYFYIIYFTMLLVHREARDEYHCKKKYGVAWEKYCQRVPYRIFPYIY
# UniProt Q6N075, sequence (Q6N075 whole entry, looked up): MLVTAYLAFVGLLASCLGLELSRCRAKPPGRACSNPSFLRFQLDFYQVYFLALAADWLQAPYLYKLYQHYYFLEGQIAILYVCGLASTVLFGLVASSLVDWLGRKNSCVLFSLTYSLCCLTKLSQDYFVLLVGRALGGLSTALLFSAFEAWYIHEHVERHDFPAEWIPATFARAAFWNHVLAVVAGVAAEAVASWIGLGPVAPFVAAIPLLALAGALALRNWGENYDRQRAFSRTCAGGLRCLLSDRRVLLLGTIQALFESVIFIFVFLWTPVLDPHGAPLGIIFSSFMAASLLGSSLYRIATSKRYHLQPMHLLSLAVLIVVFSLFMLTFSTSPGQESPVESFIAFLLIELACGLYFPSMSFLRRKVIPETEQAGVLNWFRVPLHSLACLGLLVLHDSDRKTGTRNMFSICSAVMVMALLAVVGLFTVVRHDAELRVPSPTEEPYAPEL
# UniProt O43318, sequence (O43318 whole entry, looked up): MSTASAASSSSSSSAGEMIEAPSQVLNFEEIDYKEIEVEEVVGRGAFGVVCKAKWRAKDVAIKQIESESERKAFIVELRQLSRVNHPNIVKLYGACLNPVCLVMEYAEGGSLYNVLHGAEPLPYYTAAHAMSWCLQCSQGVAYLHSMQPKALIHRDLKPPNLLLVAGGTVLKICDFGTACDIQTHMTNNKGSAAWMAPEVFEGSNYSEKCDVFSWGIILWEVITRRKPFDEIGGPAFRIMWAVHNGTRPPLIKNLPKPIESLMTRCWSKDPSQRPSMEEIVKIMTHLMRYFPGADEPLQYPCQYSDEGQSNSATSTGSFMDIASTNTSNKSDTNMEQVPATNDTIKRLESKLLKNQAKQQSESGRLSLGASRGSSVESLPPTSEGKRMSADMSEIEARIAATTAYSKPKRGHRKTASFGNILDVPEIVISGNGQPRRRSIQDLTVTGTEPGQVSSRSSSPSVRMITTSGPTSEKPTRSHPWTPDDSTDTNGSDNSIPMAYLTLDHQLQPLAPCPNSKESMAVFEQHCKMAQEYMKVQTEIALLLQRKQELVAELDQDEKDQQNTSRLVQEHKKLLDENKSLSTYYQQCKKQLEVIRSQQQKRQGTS
# UniProt Q14693, sequence (Q14693 whole entry, looked up): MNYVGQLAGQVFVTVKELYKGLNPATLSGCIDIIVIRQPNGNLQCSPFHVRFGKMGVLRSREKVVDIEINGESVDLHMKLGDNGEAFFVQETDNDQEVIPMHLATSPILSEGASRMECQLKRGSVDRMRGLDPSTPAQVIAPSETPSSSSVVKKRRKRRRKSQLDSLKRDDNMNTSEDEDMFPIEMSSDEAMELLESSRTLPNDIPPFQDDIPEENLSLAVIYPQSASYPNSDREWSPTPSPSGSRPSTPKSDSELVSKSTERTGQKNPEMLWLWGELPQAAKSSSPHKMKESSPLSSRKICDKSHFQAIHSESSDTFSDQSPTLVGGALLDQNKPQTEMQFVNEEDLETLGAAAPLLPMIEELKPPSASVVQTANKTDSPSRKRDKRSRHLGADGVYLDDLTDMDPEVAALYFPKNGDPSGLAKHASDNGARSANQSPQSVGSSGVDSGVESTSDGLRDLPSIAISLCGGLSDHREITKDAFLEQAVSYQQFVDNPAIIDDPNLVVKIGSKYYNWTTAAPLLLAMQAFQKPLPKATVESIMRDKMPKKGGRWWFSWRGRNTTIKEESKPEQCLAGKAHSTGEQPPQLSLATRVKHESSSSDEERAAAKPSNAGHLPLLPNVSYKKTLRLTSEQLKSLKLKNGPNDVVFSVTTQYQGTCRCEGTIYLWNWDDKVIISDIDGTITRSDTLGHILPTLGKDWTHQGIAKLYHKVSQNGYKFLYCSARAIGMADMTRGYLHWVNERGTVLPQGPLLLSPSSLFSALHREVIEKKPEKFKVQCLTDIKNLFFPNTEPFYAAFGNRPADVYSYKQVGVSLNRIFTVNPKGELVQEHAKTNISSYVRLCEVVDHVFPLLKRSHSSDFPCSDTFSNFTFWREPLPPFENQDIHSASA
# UniProt Q8IYU8, sequence (Q8IYU8 whole entry, looked up): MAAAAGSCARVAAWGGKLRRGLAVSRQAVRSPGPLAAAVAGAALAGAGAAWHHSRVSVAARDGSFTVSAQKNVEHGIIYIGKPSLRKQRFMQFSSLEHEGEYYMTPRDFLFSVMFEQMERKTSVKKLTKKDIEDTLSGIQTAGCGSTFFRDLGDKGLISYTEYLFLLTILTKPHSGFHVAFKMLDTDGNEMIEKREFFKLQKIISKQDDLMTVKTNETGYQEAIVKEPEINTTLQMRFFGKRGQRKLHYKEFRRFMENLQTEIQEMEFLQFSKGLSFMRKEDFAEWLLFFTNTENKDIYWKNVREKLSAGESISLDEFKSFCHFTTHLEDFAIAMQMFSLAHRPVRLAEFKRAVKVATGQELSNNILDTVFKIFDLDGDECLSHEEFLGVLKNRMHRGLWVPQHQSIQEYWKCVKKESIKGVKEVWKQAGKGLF
# UniProt P27448, sequence (P27448 whole entry, looked up): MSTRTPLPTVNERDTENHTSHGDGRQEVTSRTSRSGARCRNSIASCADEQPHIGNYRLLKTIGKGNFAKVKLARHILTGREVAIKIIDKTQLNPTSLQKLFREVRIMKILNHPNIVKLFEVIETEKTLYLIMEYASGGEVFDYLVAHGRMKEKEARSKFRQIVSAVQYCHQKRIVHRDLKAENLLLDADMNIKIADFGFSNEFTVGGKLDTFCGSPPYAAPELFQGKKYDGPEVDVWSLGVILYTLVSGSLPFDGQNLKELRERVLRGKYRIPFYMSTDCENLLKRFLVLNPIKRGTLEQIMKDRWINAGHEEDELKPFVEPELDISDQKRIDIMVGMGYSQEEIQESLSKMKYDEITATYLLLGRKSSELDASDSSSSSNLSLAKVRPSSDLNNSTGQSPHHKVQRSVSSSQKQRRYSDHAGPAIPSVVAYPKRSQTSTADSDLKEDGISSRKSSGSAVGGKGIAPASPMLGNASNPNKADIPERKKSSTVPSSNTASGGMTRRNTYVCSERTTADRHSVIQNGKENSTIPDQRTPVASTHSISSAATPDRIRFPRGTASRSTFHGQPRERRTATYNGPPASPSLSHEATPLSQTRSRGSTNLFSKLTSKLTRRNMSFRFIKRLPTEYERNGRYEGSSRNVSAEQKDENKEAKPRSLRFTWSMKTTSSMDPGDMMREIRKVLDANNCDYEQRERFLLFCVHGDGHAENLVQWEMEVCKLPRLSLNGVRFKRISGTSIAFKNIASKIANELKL
# UniProt P52294, sequence (P52294 whole entry, looked up): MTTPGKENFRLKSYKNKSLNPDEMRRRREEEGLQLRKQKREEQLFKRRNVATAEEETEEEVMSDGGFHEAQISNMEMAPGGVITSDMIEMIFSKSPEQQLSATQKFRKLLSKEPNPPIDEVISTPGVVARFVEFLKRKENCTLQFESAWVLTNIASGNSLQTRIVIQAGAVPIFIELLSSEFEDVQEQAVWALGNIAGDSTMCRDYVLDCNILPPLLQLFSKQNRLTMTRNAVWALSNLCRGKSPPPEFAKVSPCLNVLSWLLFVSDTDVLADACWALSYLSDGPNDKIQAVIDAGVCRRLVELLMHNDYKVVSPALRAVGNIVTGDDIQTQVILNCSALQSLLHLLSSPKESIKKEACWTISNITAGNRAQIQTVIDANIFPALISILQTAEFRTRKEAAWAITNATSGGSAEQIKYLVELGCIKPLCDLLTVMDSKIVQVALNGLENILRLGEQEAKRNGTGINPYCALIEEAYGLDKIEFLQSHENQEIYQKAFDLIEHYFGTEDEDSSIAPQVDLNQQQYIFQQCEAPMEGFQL
# UniProt Q96EK5, sequence (Q96EK5 whole entry, looked up): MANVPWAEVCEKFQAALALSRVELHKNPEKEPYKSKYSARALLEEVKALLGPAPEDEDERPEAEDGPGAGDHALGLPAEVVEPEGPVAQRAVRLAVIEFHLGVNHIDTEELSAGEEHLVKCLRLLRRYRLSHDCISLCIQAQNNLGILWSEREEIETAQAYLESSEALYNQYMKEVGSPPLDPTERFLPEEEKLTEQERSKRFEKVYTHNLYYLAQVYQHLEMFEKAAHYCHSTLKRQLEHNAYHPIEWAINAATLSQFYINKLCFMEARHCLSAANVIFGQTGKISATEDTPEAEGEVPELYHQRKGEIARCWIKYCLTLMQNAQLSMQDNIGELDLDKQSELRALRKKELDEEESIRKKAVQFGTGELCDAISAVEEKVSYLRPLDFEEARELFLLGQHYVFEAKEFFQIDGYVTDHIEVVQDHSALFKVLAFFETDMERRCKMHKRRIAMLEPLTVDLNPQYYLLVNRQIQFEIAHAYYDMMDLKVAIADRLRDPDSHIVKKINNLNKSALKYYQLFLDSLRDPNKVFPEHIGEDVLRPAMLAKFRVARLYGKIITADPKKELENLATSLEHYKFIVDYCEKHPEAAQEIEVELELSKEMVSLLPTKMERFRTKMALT
# UniProt Q9BRT3, sequence (Q9BRT3 whole entry, looked up): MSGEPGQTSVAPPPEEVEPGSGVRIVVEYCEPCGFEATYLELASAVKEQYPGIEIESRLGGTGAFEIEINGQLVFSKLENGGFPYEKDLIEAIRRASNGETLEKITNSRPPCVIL
Target,log2 fold change [1],log2 fold change (crizotinib),log2 fold change [2],log2 fold change [3],log2 fold change (duvelisib),log2 fold change (gandotinib),log2 fold change (tozasertib),log2 fold change [4],log2 fold change (doramapimod),log2 fold change (ispinesib)
KIF11 (UniProt P52732),0.034,-0.091,-0.029,0.207,-0.007,-0.018,0.12,0.19,0.13,0.761 (active)
KCTD2 (UniProt Q14681),0.178,0.02,-0.047,0.511,0.211,0.355,-0.116,-0.281,0.089,0.026
KNTC1 (UniProt P50748),0.038,-0.178,-0.002,0.045,0.061,-0.162,0.014,0.012,-0.01,-0.086
MAP2K7 isoform 4 (UniProt O14733),0.017,-0.112,0.003,-0.003,0.018,-0.055,-0.057,-0.038,0,-0.051
ITIH4 (UniProt Q14624),-0.107,-0.102,0.129,-0.005,0.103,-0.387,-0.033,-0.031,-0.291,-0.402
KEAP1 (UniProt Q14145),0.011,-0.077,-0.095,0.111,0.008,-0.176,0.077,0.049,0.089,-0.102
LIAS (UniProt O43766),0.035,0.03,0.039,0.075,0.043,0.086,-0.015,-0.08,0,-0.24
LPCAT3 (UniProt Q6P1A2),0.091,-0.121,0.171,0.006,-0.035,-0.167,-0.027,0.027,-0.042,-0.696 (active)
LMNA (UniProt P02545),-0.054,0.064,0.102,-0.231 (active),-0.013,-0.098,0.069,-0.035,0.018,0.214 (active)
LBR (UniProt Q14739),0.025,0.152,0.016,-0.031,-0.014,-0.359 (active),-0.026,0.017,-0.02,-0.08
MIEN1 (UniProt Q9BRT3),0.03,0.152,0.314 (active),-0.193,0.208,0.026,0.12,0.032,0.029,0.235
ITGA2B (UniProt P08514),-0.076,-0.068,-0.077,0.045,-0.11,0.283,0.15,0,0.031,-0.088
MICU2 (UniProt Q8IYU8),0.014,-0.173,-0.026,0.108,-0.045,-0.062,-0.036,0.035,-0.009,-0.213
MARK3 (UniProt P27448),-0.042,-0.394 (active),-0.039,0.063,-0.013,-0.194,-0.187,0.089,0.073,-0.173
KIFBP (UniProt Q96EK5),-0.036,-0.025,0.079,0.08,0.007,-0.051,0.065,0.085,-0.053,-0.139
MAST4 (UniProt O15021),-0.041,-0.188,0.064,-0.114,0.091,-0.301,-0.03,0.053,-0.088,0.007
IMMT isoform 4 (UniProt Q16891),0.017,-0.102,0.084,-0.012,0.019,-0.093,0.002,0,-0.014,-0.202
LMF2 (UniProt Q9BU23),0.039,0.016,-0.05,0.053,0.002,0.023,0.088,0.023,0.046,-0.075
KPNA1 (UniProt P52294),-0.021,-0.169,-0.029,0.084,0.047,0.01,0.075,-0.008,0.062,-0.012
ILVBL (UniProt A1L0T0),0.055,0,0.058,0.061,0.106,0.02,-0.067,-0.005,-0.003,0.213 (active)
KHDC4 (UniProt Q7Z7F0),0.045,-0.091,0,-0.074,0.255,-0.052,0.013,0.207,-0.054,0.027
MAPK9 (UniProt P45984),0.006,-0.042,0.054,-0.068,0.023,-0.018,-0.013,-0.041,0.145,0.01
KTN1 (UniProt Q86UP2),-0.016,-0.078,-0.028,0.122,-0.027,-0.047,-0.007,0.097,0.094,-0.207
LPIN1 isoform 7 (UniProt Q14693),0,-0.184,-0.034,0.031,-0.052,-0.079,-0.021,-0.043,0.067,-0.037
IPO13 (UniProt O94829),-0.042,-0.134,0.016,-0.028,0.04,-0.234,0.001,0.01,0.023,-0.13
JAK3 (UniProt P52333),0.001,0.048,0.142,-0.062,0.133,-0.132,0.032,0.135,-0.071,0.087
LTO1 (UniProt Q8WV07),0.011,0.048,-0.083,-0.063,0.078,-0.026,-0.007,-0.042,0.032,0.051
MAP3K7 (UniProt O43318),0.093,-0.193,-0.035,0.135,0.08,-0.036,-0.011,0.118,-0.001,-0.029
MAGEC2 (UniProt Q9UBF1),0.008,0.049,0.009,0.081,0.043,0.055,0.107,-0.036,-0.036,-0.012
MFSD5 isoform 2 (UniProt Q6N075),0.069,-0.039,-0.04,-0.046,0.112,-0.045,0.144,-0.004,0.004,0.051
